Only some compounds are listed: those with a hit (about 8% of all), similar ones and a draw of the others.
ELG1 repair inh: blocks ELG1-dependent DNA repair in HEK293T cells; HEK293T ELG1-luciferase reporter, luminescence, 16 h; DNA damage induced by 5-fluorouridine; Potency, µM (titrated, usually from 46.1 µM), for the others: top-dose activity change, negative = inhibition, most hits filed as inhibitors; 330,000 compounds, 2.3% hits; AID 504467; note: potency is the fitted concentration of half-maximal effect; nearly all actives have a fitted effect of over 55% in size
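DMSO vehicle served as the neutral condition. Each well held 2,000 cells given 5-fluorouridine plus compound; after 16 hr at 37 °C/5% CO2, ONE-Glo was added and luciferase measured 30 min later.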
TSHR antag: human thyrotropin receptor antagonism | P16473 | TSHR-expressing cells, TSH-stimulated cAMP HTRF, 2 h; active compounds read low | activity change, negative = inhibition, % at 11.5 µM | AID 504810 | 330,000 compounds, 0.2% hits;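 active = activity change below a set negative limit, meaning inhibition stronger than a set level, cut at about -70% in these data; inconclusive = activity change between two set negative limits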
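TSHR-expressing cells were treated with compounds, then stimulated with TSH at EC80 (4nM final) for 2 hours at 37 deg C. Cellular cAMP was measured by HTRF competition between lysate cAMP and cAMP-d2 for a cryptate-labelled anti-cAMP antibody.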
RORg inh: inhibitors of mouse ROR gamma transcriptional activity; P51450; Drosophila S2 Gal4-RORgamma UAS-luciferase reporter, 20 h; Potency, µM (top dose mostly 53.6 µM), inactives show at the top dose activity change, negative = inhibition, usual class: inhibitors; 310,000 compounds, 5.4% hits; note: potency is the fitted concentration of half-maximal effect; nearly all actives have a fitted effect of over 60% in size
Target sequence (P51450 whole entry, looked up, the tested form may be a part): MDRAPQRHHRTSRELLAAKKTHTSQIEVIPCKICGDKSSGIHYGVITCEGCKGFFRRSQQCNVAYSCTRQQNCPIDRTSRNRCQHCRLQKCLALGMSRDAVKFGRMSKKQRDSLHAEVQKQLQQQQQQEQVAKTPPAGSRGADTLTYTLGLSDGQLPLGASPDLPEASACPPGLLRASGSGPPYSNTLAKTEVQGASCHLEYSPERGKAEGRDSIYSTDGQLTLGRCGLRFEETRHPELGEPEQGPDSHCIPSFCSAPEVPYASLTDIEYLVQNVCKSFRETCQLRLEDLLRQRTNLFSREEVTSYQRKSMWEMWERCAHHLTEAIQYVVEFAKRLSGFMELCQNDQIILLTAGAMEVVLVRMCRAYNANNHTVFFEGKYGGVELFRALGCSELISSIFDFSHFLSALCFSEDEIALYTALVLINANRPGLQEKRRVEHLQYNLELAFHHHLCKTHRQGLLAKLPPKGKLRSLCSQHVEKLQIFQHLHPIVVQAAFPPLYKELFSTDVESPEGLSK
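Drosophila Schneider cells stably carrying a metallothionein-driven Gal4 DBD–ROR gamma fusion and a UAS-Photinus luciferase reporter were exposed to compound for 1 hr, then induced with copper sulfate (700 uM final) for 20 hr at ambient temperature before luminescence reading.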
Coupling enz: inhibits coupling enzyme system, counter-screen for aldolase hits | AID 2472 | 290,000 compounds, 0.67% hits | coupling enzyme system counterscreen, AmpLite Red fluorescence | activity change, negative = inhibition, % at 58.2 µM, hits read low; in the data active = activity change below about -30%
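Counterscreen of the coupled detection system alone, without aldolase: glyceraldehyde-3-phosphate coupling enzymes plus AmpLite Red readout. Compounds at 57.5 uM final, 10 min RT preincubation, 20 min RT reaction, fluorescence 525/598 nm.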
Gal4-VP16 FLuc: inhibits Gal4-VP16 luciferase reporter, ROR gamma counter-screen. Drosophila S2 Gal4-VP16 UAS-luciferase, luminescence, 20 h. Potency, µM (highest dose often 53.6 µM), for the others: at the top dose activity, negative = inhibition, actives largely listed as inhibitors. AID 2546. 310,000 compounds, 3.5% hits;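 note: Gal4-VP16 expression switched on by copper sulfate through the metallothionein promoter; potency is the fitted concentration of half-maximal effect; nearly all actives have a fitted effect of over 50% in size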
Numbers without * were called inactive; ? = inconclusive; nt = no result shown; [ ] = another dose, or the depositor's remark. Unless noted, calls come from the whole dose curve; as a rule, active = well fitted curve in the direction sought with a large enough effect; inconclusive = small, poorly fitted or top-dose-only effect, or another doubt; inactive = no such curve, though single readings can be large; an effect the other way counts as inactive or inconclusive. % is set by controls: 0 for no effect and ±100 for the full control effect.

SMILES | ELG1 repair inh | TSHR antag | RORg inh | Coupling enz | Gal4-VP16 FLuc
Cc1cccc(NC(=O)c2ccc(N3C(=O)C4C5C=CC(C6CC56)C4C3=O)cc2)c1 (stereo unspecified) | 8.2µM* | -9.0 | ? | -2.9 | ?
c1cncc(-c2nnc(-c3cccnc3)nn2)c1 | ? | -4.5 | -42.2%[10 µM] | -40.5* | ?
Cc1cc(OCC(=O)N2CCOCC2)ccc1NC(=O)c1ccccc1C | ? | 10.8 | 10µM* | nt | ?
CC1CCCC(C)N1C(=O)COC(=O)c1cc(F)c(F)cc1Cl (stereo unspecified) | -0.2% | nt | nt | nt | nt
Cc1ccc(C(=O)c2coc3cc([N+](=O)[O-])c(O)c([N+](=O)[O-])c23)cc1 | 2.3% | -13.2 | ? | -34.8* | -0.1%
O=C(/C=C/c1ccco1)NC(=S)Nc1ccccc1O | ? | -5.8 | 11.2µM* | 0.2 | ?
Cc1cc(C)c2cc(CN(CCO)C(c3nnnn3Cc3ccc(F)cc3)C(C)C)c(=O)[nH]c2c1 (stereo unspecified) | 5.17µM* | -5.5 | 2.0% | 0.6 | -13.6%
CCc1ccc(C(N)=S)cc1 | 9.5% | 7.0 | 11.2µM* | 1.2 | -16.9%
C=CC[C@H](CC(=O)N(CCO)Cc1ccccc1)C(=O)N[C@H](COC(=O)[C@@H](CC=C)Cc1ccc(F)cc1)Cc1c[nH]c2ccccc12 | 23.1µM* | -12.9 | nt | nt | nt
COc1ccc2oc(C(=O)c3ccccc3)c(N)c2c1 | ? | -8.3 | -2.3% | nt | 8.4%
CS(=O)(=O)Nc1cccc(-c2nccc(-n3ccnc3)n2)c1 | nt | nt | -19.3% | -0.1 | -10.4%
Cc1cnc(NC(=O)c2cc3c(s2)CCCC3)s1 | ? | -26.1 | 2µM* | -4.8 | 7.08µM*
Cn1c(=O)c2c(nc(Sc3ncccn3)n2Cc2ccccc2Cl)n(C)c1=O | ? | 29.6 | -1.9% | -1.2 | -12.2%
COc1ccc(-n2nc3c(c2NC(=O)c2ccc(Br)o2)CS(=O)(=O)C3)cc1 | ? | 18.5 | -20.5% | 3.2 | -12.9%
CCCCN1C(=S)SC(C)(C)C1/[N+]([O-])=C/c1ccc(S(=O)(=O)NC)cc1 (stereo unspecified) | -15.4% | -0.5 | 11.9% | -1.7 | -8.5%
COc1ccc(NC(=S)Nc2ccccc2C(F)(F)F)cc1 | 4.7% | -5.3 | 11.2µM* | 0.9 | ?
COc1ccc(S(=O)(=O)NCCc2cn3nc(C)c(C)nc3n2)cc1F | 14.4% | -88.4* | -13.5% | 4.3 | -6.4%
COCCNC(=S)N/N=C(\C)c1cccc(C(F)(F)F)c1 | -3.0% | 10.1 | 2.51µM* | -1.0 | 5.01µM*
C/C(=N\NC(=O)CO/N=C(\C)c1cccs1)c1ccc(N)cc1 | 4.1% | -1.2 | 3.6% | 0.5 | 0.3%
COc1cccc(/C=N/Nc2ncccc2[N+](=O)[O-])c1OC | ? | -0.1 | 1.26µM* | 2.9 | 4.47µM*
COC(=O)C/C=C\[C@@H](C)[C@@H](/C=N\O[C@@H](C)CN1CCCCc2nc(C)c(C)cc21)OC | nt | nt | 4.2%[10 µM] | -1.6 | 8.8%[10 µM]
CC(Cc1cccs1)NC(=S)Nc1ccc(Cl)c(Cl)c1 (stereo unspecified) | 14.2% | -2.1 | 7.94µM* | 1.7 | ?
CCCCc1ccc(NC(=S)NCCN2CCOCC2)cc1 | 2.3% | -2.1 | 10µM* | -0.8 | ?
COc1cc2cc(C(=O)N(C)C3CCS(=O)(=O)C3)[nH]c2cc1OC (stereo unspecified) | 8.7% | 18.4 | 20µM* | nt | 2.4%
CC1CCCCC1NC(=O)NC(=O)COC(=O)c1nccnc1N (stereo unspecified) | 0.6% | 12.1 | nt | nt | nt
SMILES | ELG1 repair inh | TSHR antag | RORg inh | Coupling enz | Gal4-VP16 FLuc
COc1cccc(Oc2nnnn2-c2ccccc2)c1 | ? | -4.3 | -3.2% | 0.0 | 20.7%
O=C(NCc1ccccn1)C(=O)Nc1nc(C23CC4CC(CC(C4)C2)C3)cs1 | -16.7% | -22.4 | 2.82µM* | 0.7 | 10µM*
Cc1ccc(-n2c(SCC(N)=O)nc3c(c2=O)C2(CCCC2)Cc2ccccc2-3)cc1 | -19.7% | 12.5 | 26.5% | 13.2 | ?
CC1CCCCC1NC(=O)NC(=O)CCl (stereo unspecified) | 20.6µM* | 4.9 | 5.01µM* | -3.9 | 6.31µM*
COc1ccc(S(=O)(=O)NCc2cccnc2)cc1Br | ? | -6.3 | ? | 0.7 | 11.2µM*
Cc1ccc(C(=O)N2CCN(c3ccc([N+](=O)[O-])cc3)CC2)o1 | -8.0% | -6.7 | -8.1% | 2.1 | 2.4%
CNc1ccncc1S(=O)(=O)NC | 0.4% | 7.9 | 5.4% | -0.5 | -19.0%
FC(F)(F)c1cccc(Cc2noc(CN3CCCCC3c3ccccn3)n2)c1 (stereo unspecified) | -13.7% | -16.7 | 22.4µM* | 0.6 | -7.6%
CC(C)(C)OC(=O)NCCCC[C@H](NC(=O)c1[nH]cnc1C(=O)Nc1ccccc1)C(=O)OC(C)(C)C | ? | 4.6 | 12.6µM* | -7.7 | ?
O=C1c2ccccc2C(=O)N1Nc1ccccc1 | 10.9% | 18.1 | 7.6% | -2.5 | 0.9%
CCN(CC(=O)NCc1ccc(F)cc1)C(=O)CN1CCN(c2cc(Cl)ccc2C)CC1 | -10.0% | -3.1 | -16.1% | 0.2 | 7.9%
O=C(O)CCCn1cc(NC(=O)c2sc3ccccc3c2Cl)cn1 | 18.8% | -16.9 | 14.1µM* | nt | 5.01µM*
CCOC(=O)c1sc2nccc(N(C)C)c2c1N=CNOCc1c(F)cccc1Cl | 16.4µM* | -30.2 | -5.4% | -0.7 | 0.5%
CCCCCCCCCCOC(=O)Cn1c(COc2ccccc2)[n+](C)c2ccccc21 | -27.7% | -3.5 | ? | 0.7 | ?
CCOC(=O)c1ccc(NC(=O)CSc2nc(=O)n3cccc(C)c3n2)cc1 | -15.8% | -5.8 | nt | nt | nt
Cc1[nH]n(-c2ccccc2)c(=S)c1C=NCCCN=Cc1c(C)[nH]n(-c2ccccc2)c1=S | ? | 33.0 | 0.631µM* | -6.5 | 1.78µM*
CC(C)CN(C(=O)COc1ccc(Br)cc1C=O)C1CCS(=O)(=O)C1 (stereo unspecified) | 2.3% | 3.1 | nt | nt | nt
CSc1n[nH]c2nc3c(c(=O)n12)C1(CCCC1)Cc1ccccc1-3 | 14.2% | 3.1 | -18.9% | -2.7 | 2.4%
Cc1nnc(Sc2nc3ccccc3o2)c2ccccc12 | ? | 8.4 | ? | 0.3 | ?
CCOc1ccc(NC(=O)c2ccc3c(=O)n(-c4ccc(OC)cc4OC)c(=S)[nH]c3c2)cc1 | 8.2µM* | -11.4 | ? | -2.1 | 15.8µM*
CC(=O)Nc1ccc(NC(=O)Cn2nc(C(=O)Nc3ccc(C)cc3)ccc2=O)cc1 | -6.5% | -12.5 | -11.1% | 2.6 | -1.0%
C[C@H](NC(=O)c1nc[nH]c1C(=O)NCc1ccccc1)C(=O)OC(C)(C)C | -4.4% | 17.8 | -36.6% | -13.0 | -2.9%
COc1cc(C2N(c3ccccc3)CCN2c2ccccc2)cc(OC)c1OC | 15.2% | -8.5 | 21.4% | -36.4* | 13.6%
CCOC(=O)/C(=N\Nc1ccc(Cl)cc1)Sc1nnc(-c2ccc(OC)cc2)n1C | 7.9% | 8.3 | 4.47µM* | 1.0 | 6.31µM*
